# Test results reported in the supplement of paper PMC4022240.
# ± gives the standard deviation.
# Legend:
# Experiment in all cases: peptide microarray binding signal (635 nm), min-max normalized on array (fraction of array maximum); higher = stronger binding
# Conditions in all cases: peptide region: H3 20-32
# [1] = target: T1, HaloTag-ATRX ADD domain (163-292)
# T1 chain: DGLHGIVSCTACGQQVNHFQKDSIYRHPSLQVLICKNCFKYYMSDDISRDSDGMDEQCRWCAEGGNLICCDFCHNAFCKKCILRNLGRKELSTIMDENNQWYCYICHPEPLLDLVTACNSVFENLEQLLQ
# In short: (§1)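 Triplicate spots of histone 13-mer peptide–cellulose conjugates with a Cy3 tracer were printed on nitrocellulose and probed for 1 h at 4°C with biotin-labelled HaloTag reader fusions (10 nM to 1 μM) plus streptavidin-Alexa Fluor 647 or rabbit histone antibodies (1:10,000 to 1:2,000) plus anti-rabbit Alexa 647. An Axon GenePix 4000B read the 635 nm channel. Binding signal is the spot-triplicate mean intensity after min-max scaling within each library.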
# [2] = target: HaloTag-ING2 PHD (mouse Ing2 200-280)
# In short: as §1
# [3] = target: anti-H3K4me3 antibody ab8580
# In short: as §1
# [4] = target: anti-H3K9me3 antibody ab8898
# In short: as §1
# [5] = peptide modifications: H3R26me2s H3K27me3, binder concentration: 1:2,000 dilution
# [6] = peptide modifications: H3R26me2s H3K27me3, binder concentration: 1:10,000 dilution
# [7] = peptide modifications: H3R26me2a H3K27me3, binder concentration: 1:2,000 dilution
# [8] = peptide modifications: H3R26me2a H3K27me3, binder concentration: 1:10,000 dilution
# [9] = peptide modifications: H3R26me2s H3K27ac, binder concentration: 1:2,000 dilution
# [10] = peptide modifications: H3R26me2s H3K27ac, binder concentration: 1:10,000 dilution
# [11] = peptide modifications: H3T22ph H3K23ac, binder concentration: 1:2,000 dilution
# [12] = peptide modifications: H3T22ph H3K23ac, binder concentration: 1:10,000 dilution
# [13] = peptide modifications: H3R26me2s H3K27me1, binder concentration: 1:2,000 dilution
# [14] = peptide modifications: H3R26me2s H3K27me1, binder concentration: 1:10,000 dilution
# [15] = peptide modifications: H3R26me2a H3K27me2, binder concentration: 1:2,000 dilution
# [16] = peptide modifications: H3R26me2a H3K27me2, binder concentration: 1:10,000 dilution
# [17] = peptide modifications: H3R26me2a, binder concentration: 1:2,000 dilution
# [18] = peptide modifications: H3R26me2a, binder concentration: 1:10,000 dilution
# [19] = peptide modifications: H3S28ph, binder concentration: 1:2,000 dilution
# [20] = peptide modifications: H3S28ph, binder concentration: 1:10,000 dilution
# [21] = peptide modifications: H3R26me2s, binder concentration: 1:2,000 dilution
# [22] = peptide modifications: H3R26me2s, binder concentration: 1:10,000 dilution
# [23] = peptide modifications: H3R26me2s H3K27me2, binder concentration: 1:2,000 dilution
# [24] = peptide modifications: H3R26me2s H3K27me2, binder concentration: 1:10,000 dilution
binder,measurement,setting,value
LATKAARKSAPAT [H3 20-32 L A T K A A Rme2s Kme3 S A P A T],peptide microarray binding signal,"[1]; peptide modifications: H3R26me2s H3K27me3, binder concentration: 50 nM",0.00342 ± 5.6e-05
same,peptide microarray binding signal,"[1]; peptide modifications: H3R26me2s H3K27me3, binder concentration: 500 nM",0.003095 ± 2.4e-05
same,peptide microarray binding signal,"[2]; peptide modifications: H3R26me2s H3K27me3, binder concentration: 10 nM",0.00889 ± 0.00023
same,peptide microarray binding signal,"[2]; peptide modifications: H3R26me2s H3K27me3, binder concentration: 100 nM",0.00808 ± 0.00038
same,peptide microarray binding signal,[3]; [5],0.0443 ± 0.0026
same,peptide microarray binding signal,[3]; [6],0.0353 ± 0.0044
same,peptide microarray binding signal,[4]; [5],0.082 ± 0.006
same,peptide microarray binding signal,[4]; [6],0.0554 ± 0.0085
LATKAARKSAPAT [H3 20-32 L A T K A A Rme2a Kme3 S A P A T],peptide microarray binding signal,"[1]; peptide modifications: H3R26me2a H3K27me3, binder concentration: 50 nM",0.00539 ± 0.00011
same,peptide microarray binding signal,"[1]; peptide modifications: H3R26me2a H3K27me3, binder concentration: 500 nM",0.0116
same,peptide microarray binding signal,"[2]; peptide modifications: H3R26me2a H3K27me3, binder concentration: 10 nM",0.0206 ± 0.0011
same,peptide microarray binding signal,"[2]; peptide modifications: H3R26me2a H3K27me3, binder concentration: 100 nM",0.0261 ± 0.0021
same,peptide microarray binding signal,[3]; [7],0.0393 ± 0.004
same,peptide microarray binding signal,[3]; [8],0.0294 ± 0.0026
same,peptide microarray binding signal,[4]; [7],0.0809 ± 0.0092
same,peptide microarray binding signal,[4]; [8],0.052 ± 0.0034
LATKAARKSAPAT [H3 20-32 L A T K A A Rme2s Kac S A P A T],peptide microarray binding signal,"[1]; peptide modifications: H3R26me2s H3K27ac, binder concentration: 50 nM",0.00495 ± 0.00035
same,peptide microarray binding signal,"[1]; peptide modifications: H3R26me2s H3K27ac, binder concentration: 500 nM",0.00714 ± 0.00025
same,peptide microarray binding signal,"[2]; peptide modifications: H3R26me2s H3K27ac, binder concentration: 10 nM",0.0155 ± 0.00088
same,peptide microarray binding signal,"[2]; peptide modifications: H3R26me2s H3K27ac, binder concentration: 100 nM",0.0127 ± 0.00058
same,peptide microarray binding signal,[3]; [9],0.00574 ± 0.0007
same,peptide microarray binding signal,[3]; [10],0.00491 ± 7.1e-05
same,peptide microarray binding signal,[4]; [9],0.0064 ± 0.0001
same,peptide microarray binding signal,[4]; [10],0.00715 ± 0.0006
LATKAARKSAPAT [H3 20-32 L A Tph Kac A A R K S A P A T],peptide microarray binding signal,"[1]; peptide modifications: H3T22ph H3K23ac, binder concentration: 50 nM",0.00602 ± 0.00043
same,peptide microarray binding signal,"[1]; peptide modifications: H3T22ph H3K23ac, binder concentration: 500 nM",0.0111 ± 0.0014
same,peptide microarray binding signal,"[2]; peptide modifications: H3T22ph H3K23ac, binder concentration: 10 nM",0.0199 ± 0.0011
same,peptide microarray binding signal,"[2]; peptide modifications: H3T22ph H3K23ac, binder concentration: 100 nM",0.0259 ± 0.00072
same,peptide microarray binding signal,[3]; [11],0.00476 ± 0.00081
same,peptide microarray binding signal,[3]; [12],0.00616 ± 0.00082
same,peptide microarray binding signal,[4]; [11],0.00257 ± 0.00028
same,peptide microarray binding signal,[4]; [12],0.00202
LATKAARKSAPAT [H3 20-32 L A T K A A Rme2s Kme S A P A T],peptide microarray binding signal,"[1]; peptide modifications: H3R26me2s H3K27me1, binder concentration: 50 nM",0.00511 ± 6.7e-05
same,peptide microarray binding signal,"[1]; peptide modifications: H3R26me2s H3K27me1, binder concentration: 500 nM",0.00771 ± 0.00038
same,peptide microarray binding signal,"[2]; peptide modifications: H3R26me2s H3K27me1, binder concentration: 10 nM",0.0191 ± 0.00015
same,peptide microarray binding signal,"[2]; peptide modifications: H3R26me2s H3K27me1, binder concentration: 100 nM",0.02409 ± 0.00015
same,peptide microarray binding signal,[3]; [13],0.00608 ± 0.0005
same,peptide microarray binding signal,[3]; [14],0.00845 ± 0.00053
same,peptide microarray binding signal,[4]; [13],0.00384 ± 0.00014
same,peptide microarray binding signal,[4]; [14],0.00283 ± 4.9e-05
LATKAARKSAPAT [H3 20-32 L A T K A A Rme2a Kme2 S A P A T],peptide microarray binding signal,"[1]; peptide modifications: H3R26me2a H3K27me2, binder concentration: 50 nM",0.004984 ± 4.8e-05
same,peptide microarray binding signal,"[1]; peptide modifications: H3R26me2a H3K27me2, binder concentration: 500 nM",0.00857 ± 0.00072
same,peptide microarray binding signal,"[2]; peptide modifications: H3R26me2a H3K27me2, binder concentration: 10 nM",0.0166 ± 0.00092
same,peptide microarray binding signal,"[2]; peptide modifications: H3R26me2a H3K27me2, binder concentration: 100 nM",0.0255 ± 0.00049
same,peptide microarray binding signal,[3]; [15],0.0097 ± 0.0011
same,peptide microarray binding signal,[3]; [16],0.0118 ± 0.00089
same,peptide microarray binding signal,[4]; [15],0.0051 ± 0.00036
same,peptide microarray binding signal,[4]; [16],0.00363 ± 7.8e-05
LATKAARKSAPAT [H3 20-32 L A T K A A Rme2a K S A P A T],peptide microarray binding signal,"[1]; peptide modifications: H3R26me2a, binder concentration: 50 nM",0.00357 ± 0.0001
same,peptide microarray binding signal,"[1]; peptide modifications: H3R26me2a, binder concentration: 500 nM",0.00624 ± 0.00038
same,peptide microarray binding signal,"[2]; peptide modifications: H3R26me2a, binder concentration: 10 nM",0.00806 ± 0.00052
same,peptide microarray binding signal,"[2]; peptide modifications: H3R26me2a, binder concentration: 100 nM",0.0122 ± 0.0012
same,peptide microarray binding signal,[3]; [17],0.00525 ± 0.00065
same,peptide microarray binding signal,[3]; [18],0.004907 ± 3.6e-05
same,peptide microarray binding signal,[4]; [17],0.00334 ± 0.00044
same,peptide microarray binding signal,[4]; [18],0.00294 ± 6.7e-05
LATKAARKSAPAT [H3 20-32 L A T K A A R K Sph A P A T],peptide microarray binding signal,"[1]; peptide modifications: H3S28ph, binder concentration: 50 nM",0.013 ± 0.00031
same,peptide microarray binding signal,"[1]; peptide modifications: H3S28ph, binder concentration: 500 nM",0.00843 ± 0.0004
same,peptide microarray binding signal,"[2]; peptide modifications: H3S28ph, binder concentration: 10 nM",0.01074 ± 4.2e-05
same,peptide microarray binding signal,"[2]; peptide modifications: H3S28ph, binder concentration: 100 nM",0.0104 ± 0.00034
same,peptide microarray binding signal,[3]; [19],0.001057 ± 8.9e-06
same,peptide microarray binding signal,[3]; [20],0.00126
same,peptide microarray binding signal,[4]; [19],0.00116 ± 2.3e-05
same,peptide microarray binding signal,[4]; [20],0.00144 ± 2.8e-05
LATKAARKSAPAT [H3 20-32 L A T K A A Rme2s K S A P A T],peptide microarray binding signal,"[1]; peptide modifications: H3R26me2s, binder concentration: 50 nM",0.00668 ± 0.00025
same,peptide microarray binding signal,"[1]; peptide modifications: H3R26me2s, binder concentration: 500 nM",0.01295 ± 0.0001
same,peptide microarray binding signal,"[2]; peptide modifications: H3R26me2s, binder concentration: 10 nM",0.0106 ± 0.00025
same,peptide microarray binding signal,"[2]; peptide modifications: H3R26me2s, binder concentration: 100 nM",0.0116 ± 0.00039
same,peptide microarray binding signal,[3]; [21],0.00451 ± 0.00012
same,peptide microarray binding signal,[3]; [22],0.00479 ± 0.00014
same,peptide microarray binding signal,[4]; [21],0.0047 ± 0.00025
same,peptide microarray binding signal,[4]; [22],0.00329 ± 9.9e-05
LATKAARKSAPAT [H3 20-32 L A T K A A Rme2s Kme2 S A P A T],peptide microarray binding signal,"[1]; peptide modifications: H3R26me2s H3K27me2, binder concentration: 50 nM",0.00351 ± 3.8e-05
same,peptide microarray binding signal,"[1]; peptide modifications: H3R26me2s H3K27me2, binder concentration: 500 nM",0.00129 ± 2.1e-05
same,peptide microarray binding signal,"[2]; peptide modifications: H3R26me2s H3K27me2, binder concentration: 10 nM",0.003342 ± 1.8e-05
same,peptide microarray binding signal,"[2]; peptide modifications: H3R26me2s H3K27me2, binder concentration: 100 nM",0.00312 ± 7.5e-05
same,peptide microarray binding signal,[3]; [23],0.00128 ± 2e-05
same,peptide microarray binding signal,[3]; [24],0.00114 ± 2.3e-05
same,peptide microarray binding signal,[4]; [23],0.000725 ± 1.1e-05
same,peptide microarray binding signal,[4]; [24],0.000865 ± 9e-06
